Seven molecules from PubChem BioAssay (NCI) can be followed below.

Test systems include HCT-15 colon; HT29 colon; SNB-75 CNS; SNB-19 CNS; U251 CNS; PC-3 prostate; SK-MEL-5 melanoma; UACC-62 melanoma; LOX IMVI melanoma; SK-MEL-28 melanoma; SK-MEL-2 melanoma; EKVX NSCLC; SN12C renal; UO-31 renal; TK-10 renal; CAKI-1 renal; A498 renal; CCRF-CEM leukemia; MOLT-4 leukemia; ACHN renal.
What all share (assay): NCI-60 one-dose screen, 48 h (100 = growth as untreated, 0 = no growth, -100 = all killed)
Holding throughout (settings): 10 µM unless noted

Where “and” joins values, the source holds several entries; their conditions need not be identical. Equal values may be shown once. The panel holds about 83,000 compounds, 20% with a hit somewhere; the sample as a whole holds those more often.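 Method: cells in 96-well plates; compound added at one concentration; 48 h incubation; percent growth measured; values under 10 scored active.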 Calls of active or inactive are those of the source.

For `Nc1[nH]nc(Nc2ccccc2)c1-c1nc2ccccc2s1`, the growth in the assay with HCT-15 colon was 11.1% (inactive); in the assay with HT29 colon, 58.5% (inactive); in the assay on SNB-75 CNS, 44.2% (inactive); with SNB-19 CNS, 34% (inactive); in the assay on U251 CNS, 22% (inactive); in the assay with PC-3 prostate it was 14.9% (inactive). In addition, the growth is 57.6% (inactive) in the assay on SK-MEL-5 melanoma; 27.2% (inactive) with UACC-62 melanoma; -79.1% (active) in the assay with LOX IMVI melanoma; 35.4% (inactive) in the assay with SK-MEL-28 melanoma; 26.8% (inactive) in the assay with SK-MEL-2 melanoma; 19% (inactive) with EKVX NSCLC. The growth with SN12C renal was 34.2% (inactive); with UO-31 renal it was 18.8% (inactive); in the assay on TK-10 renal it was 23% (inactive); with CAKI-1 renal it was 25.1% (inactive); in the assay with A498 renal, 46.8% (inactive); with CCRF-CEM leukemia it was 8.45% (active). In addition, in the assay on MOLT-4 leukemia, the growth is 4.06% (active).

Turning to `O=C(Nc1ccc(Cl)c(Cl)c1)Nc1ccc(Cl)c(Cl)c1`, the growth in the assay on HCT-15 colon is -16.7% (active) and 18.2% (inactive); in the assay on HT29 colon it was -82.6% (active) and 7.52% (active); with SNB-75 CNS, -94.2% (active) and 38.3% (inactive); with SNB-19 CNS, -62% (active) and 26.5% (inactive); in the assay with U251 CNS, -84.3% (active) and 13.3% (inactive); in the assay with PC-3 prostate, -80.2% (active) and 11.1% (inactive). The growth with SK-MEL-5 melanoma was -97.2% (active) and 34.6% (inactive); in the assay with UACC-62 melanoma it was -89.2% (active) and 12.2% (inactive); in the assay on LOX IMVI melanoma, -89.4% (active) and 9.39% (active); in the assay on SK-MEL-28 melanoma, -78.8% (active) and 34.9% (inactive); with SK-MEL-2 melanoma it was -78.9% (active) and 45.5% (inactive); with EKVX NSCLC, 23.1% (inactive). In addition, the growth in the assay with SN12C renal was -83.4% (active) and 14.8% (inactive); in the assay with UO-31 renal, -88.8% (active) and -9.62% (active); in the assay on TK-10 renal it was -96.9% (active) and 35.3% (inactive); in the assay on ACHN renal it was -85.8% (active) and 7.07% (active); in the assay on CAKI-1 renal, -90.8% (active) and -2.12% (active); in the assay on A498 renal, -90.1% (active) and -0.946% (active). Further, the growth in the assay on MOLT-4 leukemia is -28.5% (active) and 20.8% (inactive).

As for `CCN(CC)CCOc1ccccc1C`, the growth with HCT-15 colon is 107% (inactive); in the assay on HT29 colon it was 101% (inactive); with SNB-75 CNS, 98.6% (inactive); in the assay on SNB-19 CNS it was 104% (inactive); in the assay on U251 CNS, 108% (inactive); in the assay on PC-3 prostate, 97.3% (inactive). In addition, the growth was 102% (inactive) with SK-MEL-5 melanoma; 101% (inactive) in the assay on UACC-62 melanoma; 104% (inactive) in the assay on LOX IMVI melanoma; 98.3% (inactive) in the assay on SK-MEL-28 melanoma; 101% (inactive) in the assay on SK-MEL-2 melanoma; 112% (inactive) in the assay on EKVX NSCLC. The growth in the assay on SN12C renal is 98.7% (inactive); in the assay with UO-31 renal, 95% (inactive); in the assay with TK-10 renal it was 107% (inactive); with ACHN renal it was 101% (inactive); in the assay with A498 renal, 106% (inactive); in the assay on CCRF-CEM leukemia, 102% (inactive). In addition, the growth in the assay with MOLT-4 leukemia is 103% (inactive).

Consider `CCNC(=S)n1nc(SC)c(C(=O)OCC)c1N`, for which the growth is 96.3% (inactive) in the assay on HCT-15 colon; 102% (inactive) with HT29 colon; 89.5% (inactive) in the assay with SNB-75 CNS; 93.6% (inactive) in the assay with SNB-19 CNS; 109% (inactive) with U251 CNS; 102% (inactive) in the assay with PC-3 prostate. Further, the growth is 96.1% (inactive) with SK-MEL-5 melanoma; 81.6% (inactive) with UACC-62 melanoma; 95.4% (inactive) in the assay with LOX IMVI melanoma; 102% (inactive) in the assay with SK-MEL-28 melanoma; 105% (inactive) with SK-MEL-2 melanoma; 101% (inactive) with EKVX NSCLC. Besides, the growth in the assay with SN12C renal is 97.6% (inactive); in the assay on UO-31 renal it was 77.8% (inactive); with TK-10 renal it was 106% (inactive); in the assay with CAKI-1 renal, 86.7% (inactive); with A498 renal, 97.5% (inactive); with CCRF-CEM leukemia, 106% (inactive). Moreover, the growth in the assay on MOLT-4 leukemia is 81.3% (inactive).

For `COc1ccc(-c2cc(-c3cc(OC)c(OC)c(OC)c3)c(C#N)c(=O)n2CCCCC(=O)O)cc1`, the growth with HCT-15 colon was 77.3% (inactive); in the assay with HT29 colon it was 99.4% (inactive); in the assay on SNB-75 CNS, 51.8% (inactive); in the assay with SNB-19 CNS, 96.3% (inactive); in the assay with U251 CNS it was 91.5% (inactive); with PC-3 prostate it was 90.9% (inactive). The growth was 93.6% (inactive) with SK-MEL-5 melanoma; 89.8% (inactive) in the assay on UACC-62 melanoma; 78.6% (inactive) in the assay on LOX IMVI melanoma; 112% (inactive) in the assay on SK-MEL-28 melanoma; 107% (inactive) with SK-MEL-2 melanoma; 98.5% (inactive) in the assay with EKVX NSCLC. The growth in the assay on SN12C renal is 90.6% (inactive); in the assay on UO-31 renal it was 65.7% (inactive); in the assay with TK-10 renal, 112% (inactive); in the assay with CAKI-1 renal, 70.9% (inactive); in the assay on A498 renal it was 85.6% (inactive); in the assay on CCRF-CEM leukemia it was 85.3% (inactive).

For the molecule `Cc1nc(-n2[nH]c(=O)ccc2=O)sc1N=Nc1ccccc1`, the growth with HCT-15 colon is 101% (inactive); in the assay on HT29 colon it was 110% (inactive); in the assay on SNB-75 CNS it was 95.7% (inactive); in the assay with SNB-19 CNS, 99.3% (inactive); in the assay on U251 CNS, 100% (inactive); in the assay on PC-3 prostate it was 95.8% (inactive). In addition, the growth in the assay on SK-MEL-5 melanoma is 97.4% (inactive); in the assay on UACC-62 melanoma it was 93.3% (inactive); in the assay with LOX IMVI melanoma, 102% (inactive); in the assay with SK-MEL-28 melanoma it was 103% (inactive); with SK-MEL-2 melanoma it was 108% (inactive); with EKVX NSCLC it was 96.5% (inactive). The growth with SN12C renal was 97.7% (inactive); in the assay with UO-31 renal, 84.1% (inactive); in the assay on TK-10 renal, 121% (inactive); with CAKI-1 renal it was 91.5% (inactive); in the assay on A498 renal, 105% (inactive); in the assay on CCRF-CEM leukemia, 100% (inactive). In addition, the growth with MOLT-4 leukemia is 99.4% (inactive).

`C#CCn1cnc2cnc(Nc3cccc(NC(=O)CCl)c3)nc21`: the growth was 6.26% [6.25 µM] (active) in the assay with HCT-15 colon; 0.208% [6.25 µM] (active) in the assay on HT29 colon; -28.7% [6.25 µM] (active) in the assay with SNB-75 CNS; 11.5% [6.25 µM] (inactive) in the assay with SNB-19 CNS; -49.2% [6.25 µM] (active) in the assay on U251 CNS; 18.9% [6.25 µM] (inactive) in the assay on PC-3 prostate. Further, the growth was -59.4% [6.25 µM] (active) with SK-MEL-5 melanoma; -23.1% [6.25 µM] (active) with UACC-62 melanoma; -48.6% [6.25 µM] (active) with LOX IMVI melanoma; 14.5% [6.25 µM] (inactive) in the assay on SK-MEL-28 melanoma; -14.1% [6.25 µM] (active) in the assay on SK-MEL-2 melanoma; 69.1% [6.25 µM] (inactive) in the assay with EKVX NSCLC. The growth with SN12C renal was 6.82% [6.25 µM] (active); with UO-31 renal it was -71.1% [6.25 µM] (active); in the assay with TK-10 renal it was -5.69% [6.25 µM] (active); in the assay with CAKI-1 renal, -34.2% [6.25 µM] (active); with A498 renal, -42.2% [6.25 µM] (active); in the assay on MOLT-4 leukemia, 0.772% [6.25 µM] (active).
